Measured values reported in PubChem BioAssay (NCI).
Compounds without any hit were thinned out: in the full panel of roughly 83,000, 20% have a hit.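 Compound tested at a single concentration for 48 hours in 96-well plates; a percent growth value below 10 was scored as active.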 The source made the active and inactive calls.

Tests used:
Experiment in all cases: NCI-60 one-dose screen, 48 h (100 = growth as untreated, 0 = no growth, -100 = all killed)
Conditions in all cases: 10 µM unless noted
SR leukemia = system: SR leukemia
OVCAR-8 ovarian = system: OVCAR-8 ovarian
OVCAR-5 ovarian = system: OVCAR-5 ovarian
OVCAR-4 ovarian = system: OVCAR-4 ovarian
SK-OV-3 ovarian = system: SK-OV-3 ovarian
IGROV1 ovarian = system: IGROV1 ovarian
OVCAR-3 ovarian = system: OVCAR-3 ovarian
HS 578T breast = system: HS 578T breast
NCI/ADR-RES ovarian = system: NCI/ADR-RES ovarian
RPMI-8226 leukemia = system: RPMI-8226 leukemia

Measured: growth

Cn1cc(-c2cc3ncnc(Nc4ccc(CC(=O)Nc5nc(C(C)(C)C)cs5)cc4)c3s2)cn1
inactive: SR leukemia 36.2% | OVCAR-8 ovarian 38.1% | OVCAR-5 ovarian 84.3% | OVCAR-4 ovarian 28.2% | SK-OV-3 ovarian 26.2% | IGROV1 ovarian 12% | OVCAR-3 ovarian 62.3% | HS 578T breast 47.3% | NCI/ADR-RES ovarian 101%

COc1ccccc1N1CCN(C2=C(Cl)C(=O)c3ncccc3C2=O)CC1
inactive: SR leukemia 12.4% | OVCAR-8 ovarian 90.5% | OVCAR-5 ovarian 114% | OVCAR-4 ovarian 85.7% | SK-OV-3 ovarian 90.5% | IGROV1 ovarian 86.3% | HS 578T breast 87.2% | NCI/ADR-RES ovarian 81.7%

CCNCCOc1ccc(/C(=C(/CC)c2ccc(Cl)cc2)c2ccc(OCCCN(C)C)cc2)cc1
active: SR leukemia -36.8% | OVCAR-8 ovarian -81.7% | OVCAR-5 ovarian -93% | OVCAR-4 ovarian -88% | SK-OV-3 ovarian -93.8% | IGROV1 ovarian -82.3% | OVCAR-3 ovarian -77.4% | HS 578T breast -51.1% | NCI/ADR-RES ovarian -82.5%

CC1=C(C)C(=O)C(Nc2cccc(C(=O)OC(C)(C)C)c2)=C(Cl)C1=O
inactive: SR leukemia 16.3% | OVCAR-8 ovarian 92.9% | OVCAR-4 ovarian 80.2% | SK-OV-3 ovarian 103% | IGROV1 ovarian 12.4% | OVCAR-3 ovarian 101% | HS 578T breast 97.2% | NCI/ADR-RES ovarian 97.6%

CN(C)CC(=O)Nc1nc(-c2cccc(NS(=O)(=O)c3cccc4c(N(C)C)cccc34)c2)cs1
inactive: SR leukemia 74.9% | OVCAR-8 ovarian 82.6% | OVCAR-5 ovarian 105% | OVCAR-4 ovarian 87.1% | SK-OV-3 ovarian 107% | IGROV1 ovarian 90.7% | HS 578T breast 90.6% | NCI/ADR-RES ovarian 76.8%

Fc1ccc2nc(-c3cnn4cccnc34)sc2c1
inactive: SR leukemia 78% | OVCAR-8 ovarian 83.5% | OVCAR-5 ovarian 101% | OVCAR-4 ovarian 63.5% | SK-OV-3 ovarian 81% | IGROV1 ovarian 49.2% | OVCAR-3 ovarian 84.2% | HS 578T breast 90.1% | NCI/ADR-RES ovarian 96.6%

Cc1csc(/N=C(N)/N=C(\N)c2cccc(C#N)c2)n1
inactive: SR leukemia 30.2% | OVCAR-8 ovarian 85.8% | OVCAR-5 ovarian 106% | OVCAR-4 ovarian 97.2% | SK-OV-3 ovarian 76.3% | IGROV1 ovarian 77.7% | HS 578T breast 83.1% | NCI/ADR-RES ovarian 58.3%

CCCCSC1=C(Cl)CN(c2ccc(Cl)cc2)C1=O
inactive: SR leukemia 34.3% | OVCAR-8 ovarian 99.1% | OVCAR-5 ovarian 104% | OVCAR-4 ovarian 104% | SK-OV-3 ovarian 110% | IGROV1 ovarian 109% | HS 578T breast 107% | NCI/ADR-RES ovarian 103%

C#CCOc1ccc(/C=N/Nc2nc(-c3ccc(OC)cc3)cs2)cc1
inactive: SR leukemia 47% | OVCAR-8 ovarian 84.9% | OVCAR-4 ovarian 53.1% | SK-OV-3 ovarian 99.6% | IGROV1 ovarian 96.6% | HS 578T breast 94% | NCI/ADR-RES ovarian 89.6%

C=C(C)[C@@H]1CC[C@]2(COP(=O)(OCC)OCC)CC[C@]3(C)[C@H](CC[C@@H]4[C@@]5(C)CC[C@H](OP(=O)(OCC)OCC)C(C)(C)[C@@H]5CC[C@]43C)[C@@H]12
inactive: SR leukemia 30.2% | OVCAR-8 ovarian 40.5% | OVCAR-4 ovarian 65.5% | SK-OV-3 ovarian 77.2% | IGROV1 ovarian 74.5% | HS 578T breast 74.7% | NCI/ADR-RES ovarian 31.8%

N#Cc1cccc(-c2cc(-c3ccc4c(c3)OCCO4)[nH]n2)c1
inactive: SR leukemia 12.4% | OVCAR-8 ovarian 35.3% | OVCAR-5 ovarian 71.8% | OVCAR-4 ovarian 79.2% | SK-OV-3 ovarian 54.3% | IGROV1 ovarian 36.5% | HS 578T breast 40.1% | NCI/ADR-RES ovarian 20%

C#CCN(C)CCCOc1ccc(NC(=O)CCCCCCCCC(=O)NO)cc1Cl
inactive: SR leukemia 32.7% | OVCAR-8 ovarian 53.4% | OVCAR-5 ovarian 68.8% | OVCAR-4 ovarian 74.3% | SK-OV-3 ovarian 84.8% | IGROV1 ovarian 71.5% | OVCAR-3 ovarian 73.7% | HS 578T breast 70.3% | NCI/ADR-RES ovarian 82.7%

Nc1ncc(-c2ccc3ncnc(NCc4ccccc4)c3c2)cn1
active: IGROV1 ovarian -8.67%
inactive: SR leukemia 42.2% | OVCAR-8 ovarian 54.3% | OVCAR-5 ovarian 36.7% | OVCAR-4 ovarian 57.8% | SK-OV-3 ovarian 39.5% | OVCAR-3 ovarian 45.9% | HS 578T breast 14.7% | NCI/ADR-RES ovarian 69%

O=C1[C@@H]2Cc3c([nH]c4ccccc34)[C@@H](c3ccc(Cl)cc3)N2C(=O)CN1C1CCN(Cc2ccccc2)CC1
active: SR leukemia -25.3%
inactive: OVCAR-8 ovarian 43.9% | OVCAR-5 ovarian 90.1% | OVCAR-4 ovarian 49.1% | SK-OV-3 ovarian 80.5% | IGROV1 ovarian 29% | HS 578T breast 65.9% | NCI/ADR-RES ovarian 51.2%

CCOC(=O)c1c(NC(=O)c2ccc(C(F)(F)F)cc2)sc2c(CN3CCN(C)CC3)c(O)ccc12
active: SR leukemia -56.9% | OVCAR-8 ovarian -56.2% | OVCAR-5 ovarian -52.6% | OVCAR-4 ovarian -53.8% | SK-OV-3 ovarian -4.72% | IGROV1 ovarian -82.7% | OVCAR-3 ovarian -68.9% | HS 578T breast -17.8%

CN1CCN(Cc2ccc(NC(=O)c3cncc(C#Cc4cnc5ccc(OCCCS(C)(=O)=O)nn45)c3)cc2C(F)(F)F)CC1
active: SR leukemia 3.03% | OVCAR-8 ovarian -20.5% | OVCAR-5 ovarian 3.1% | OVCAR-4 ovarian -29.7% | SK-OV-3 ovarian -10.9% | IGROV1 ovarian -13.9% | HS 578T breast -24.1%
inactive: NCI/ADR-RES ovarian 75%

O=C(N/N=C\c1ccc([N+](=O)[O-])cc1)c1ccc2nc(-c3ccc(Br)cc3)[nH]c2c1
inactive: OVCAR-8 ovarian 13.5% | OVCAR-5 ovarian 44.8% | OVCAR-4 ovarian 21.3% | SK-OV-3 ovarian 45% | IGROV1 ovarian 18% | HS 578T breast 23.2% | NCI/ADR-RES ovarian 71.4%
active: SR leukemia -3.17%

CCOC(=O)c1ccc(NC2=CC(=O)C(C)=C(C)C2=O)cc1
inactive: SR leukemia 50.3% | OVCAR-8 ovarian 83.7% | OVCAR-5 ovarian 104% | SK-OV-3 ovarian 92% | IGROV1 ovarian 79.2% | HS 578T breast 94.1% | NCI/ADR-RES ovarian 65.4%
active: OVCAR-3 ovarian 0.628%

CS(=O)(=O)c1ccc(/C(=N/N=C(N)N)c2ccc(Cl)cc2)cc1
inactive: SR leukemia 35.1% | OVCAR-8 ovarian 103% | OVCAR-5 ovarian 99.7% | OVCAR-4 ovarian 98.4% | SK-OV-3 ovarian 87.2% | HS 578T breast 91.8% | NCI/ADR-RES ovarian 102%

Cn1cc(-c2nn3cc(-c4ccncc4)nc3s2)c2cc(Br)ccc21
active: SR leukemia 8.33%
inactive: OVCAR-8 ovarian 28.8% | OVCAR-5 ovarian 73.8% | OVCAR-4 ovarian 75.7% | SK-OV-3 ovarian 87.6% | IGROV1 ovarian 33.4% | HS 578T breast 54.3% | NCI/ADR-RES ovarian 42.8%

NS(=O)(=O)c1ccc(Nc2nc(Nc3ccccc3)nc(N3N=C(c4ccc(Cl)cc4)CC3c3ccc(Cl)cc3)n2)cc1 (stereo unspecified)
inactive: OVCAR-8 ovarian 68.4% | OVCAR-5 ovarian 43.2% | SK-OV-3 ovarian 64.9% | IGROV1 ovarian 34.3% | HS 578T breast 78.8% | NCI/ADR-RES ovarian 62.4%
active: SR leukemia 5.52%

C#C[C@]1(O)CC[C@H]2[C@@H]3CC=C4c5sc(Nc6ccc(C)cn6)nc5CC[C@]4(C)[C@H]3CC[C@@]21C
inactive: OVCAR-8 ovarian 25.3% | OVCAR-5 ovarian 22.2% | OVCAR-4 ovarian 42.8% | IGROV1 ovarian 29.4% | OVCAR-3 ovarian 34% | NCI/ADR-RES ovarian 20.3%
active: SR leukemia -15% | SK-OV-3 ovarian -44.8% | HS 578T breast -11.9%

CCc1nnc(NC(=O)c2cc(-c3ccc(Cl)cc3Cl)oc2C)s1
inactive: SR leukemia 96.5% | OVCAR-8 ovarian 90.3% | OVCAR-5 ovarian 92.7% | OVCAR-4 ovarian 48.4% | SK-OV-3 ovarian 106% | IGROV1 ovarian 87.8% | HS 578T breast 86% | NCI/ADR-RES ovarian 88.7%

CN(C)S(=O)(=O)c1ccc(-c2nc(C(Cl)Cl)nc3cc(-c4ccc(F)cc4)nn23)cc1
inactive: OVCAR-5 ovarian 18.3% | OVCAR-4 ovarian 21.1% | HS 578T breast 20.3%
active: SR leukemia 8.24% | OVCAR-8 ovarian 2.7% | SK-OV-3 ovarian 0.219% | IGROV1 ovarian 0.61% | OVCAR-3 ovarian 8.15% | NCI/ADR-RES ovarian 3.66%

CC(=C(c1ccc(OCCN2CCCC2)cc1)c1ccc(OCCN2CCCC2)cc1)c1ccc(Cl)cc1
inactive: SK-OV-3 ovarian 85.8%
active: SR leukemia -45.8% | OVCAR-8 ovarian -6.74% | OVCAR-5 ovarian -16% | OVCAR-4 ovarian -11.2% | IGROV1 ovarian -50.7% | OVCAR-3 ovarian -20.8% | HS 578T breast -31.2% | NCI/ADR-RES ovarian -12%

C#C[C@]1(O)CC[C@H]2[C@@H]3CC=C4c5sc(Nc6cc(C)cc(C)c6)nc5CC[C@]4(C)[C@H]3CC[C@@]21C
active: SK-OV-3 ovarian -38.7% | HS 578T breast -10.8%
inactive: SR leukemia 11.6% | OVCAR-8 ovarian 53% | OVCAR-5 ovarian 54.5% | OVCAR-4 ovarian 47.7% | IGROV1 ovarian 46.8% | OVCAR-3 ovarian 48.9% | NCI/ADR-RES ovarian 47.7%

CCN(CC)CCOc1ccc(C(=C(c2ccccc2)C2CCCC2)c2ccc(OCCN(CC)CC)cc2)cc1
inactive: OVCAR-8 ovarian 40.5% | OVCAR-4 ovarian 34.7% | SK-OV-3 ovarian 21.2% | OVCAR-3 ovarian 16.9% | HS 578T breast 12.8% | NCI/ADR-RES ovarian 97.1%
active: SR leukemia -5.92% | RPMI-8226 leukemia -30.8%

CN1CCN(c2ccc(Nc3nc(NCCNC(=O)c4ccccc4)c4sccc4n3)cc2)CC1
inactive: OVCAR-8 ovarian 62.4% | OVCAR-5 ovarian 84.1% | OVCAR-4 ovarian 55.4% | SK-OV-3 ovarian 123% | IGROV1 ovarian 87.9% | OVCAR-3 ovarian 76.9% | HS 578T breast 81% | NCI/ADR-RES ovarian 91.7%
active: SR leukemia 5.68%

COc1cc(/C=C2/C(=O)Nc3ccc(Cl)cc32)ccc1OCc1ccc(Cl)cc1
inactive: SR leukemia 41.9% | RPMI-8226 leukemia 100% | OVCAR-8 ovarian 91.2% | OVCAR-4 ovarian 20.3% | SK-OV-3 ovarian 110% | HS 578T breast 94.1% | NCI/ADR-RES ovarian 88.3%

CC(=O)Nc1cc(N2CCOCC2)c2nc(NC(=O)c3[nH]c(C)c(Cl)c3Cl)sc2c1
active: OVCAR-4 ovarian -10.8%
inactive: RPMI-8226 leukemia 55% | OVCAR-8 ovarian 67.1% | OVCAR-5 ovarian 94.7% | SK-OV-3 ovarian 95.5% | IGROV1 ovarian 82.5% | OVCAR-3 ovarian 72.3% | HS 578T breast 31.3% | NCI/ADR-RES ovarian 48.9%
